Source: PubChem (several laboratories)
In the library only some 3.9% were active in any assay of this set; here they are far more common.
UBC9 SUMO inh: inhibitors of in vitro SUMOylation cascade, primary screen, biochemical, HTRF, uHTS | SUMO-conjugating enzyme UBC9 (Homo sapiens), P63279 | HTRF SUMOylation assay, SAE1/SAE2 + UBC9 | inhibition, % at 35 µM | hit rate 0.36% among 290,000 | AID 2006, 2009; in the data active = inhibition above about 50%, passing the limit was not always enough; inconclusive = no clear call, values can overlap the other calls
ALR inh: inhibitors of human ALR sulfhydryl oxidase, primary screen, biochemical, H2O2 detection, HRP-luminol luminescence, single point; FAD-linked sulfhydryl oxidase ALR (Homo sapiens), P55789; purified ALR, DTT oxidation; inhibition, % (no concentration beside the values); hit rate 3.8% among 290,000; AID 485317, 2010;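 active = mean replicate inhibition above about 79%, with every replicate also reaching it, limit read from the data; inconclusive = only one of the two criteria met; inactive = mean below limit and not every replicate reaching it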
H9c2 protect: cardioprotection against H2O2-induced cell death, primary screen, uHTS, H9c2 cells, ATPLite luminescence; H9c2 cardiomyocytes, H2O2 injury protection, 2 h; protection from H2O2 cell death, % at 20 µM; hit rate 0.63% among 360,000;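 active = compounds giving at least 50% protection of heart cells from peroxide-induced death in the single-dose screen, raw or plate-pattern-corrected value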;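 note: 0% = DMSO wells with peroxide and 100% = DMSO wells without peroxide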
NTR1 ag: agonists of human NTR1, primary screen, imaging, U2OS cells, beta-arrestin-GFP, high content; Neurotensin receptor type 1 (Homo sapiens), P30989; NTR1-U2OS beta-arrestin-GFP spot imaging, agonist mode; activation, % at 20 µM; hit rate 0.17% among 330,000; AID 493036, 2011;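 active = activation at or above 40% of the spot to cytoplasm intensity ratio, with at least 20 cells analyzed; inconclusive = wells under 20 cells, flagged as cytotoxic or low count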;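 note: 0% = DMSO without peptide and 100% = 100 nM NTR1 peptide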
Target sequence (P30989 whole entry, looked up): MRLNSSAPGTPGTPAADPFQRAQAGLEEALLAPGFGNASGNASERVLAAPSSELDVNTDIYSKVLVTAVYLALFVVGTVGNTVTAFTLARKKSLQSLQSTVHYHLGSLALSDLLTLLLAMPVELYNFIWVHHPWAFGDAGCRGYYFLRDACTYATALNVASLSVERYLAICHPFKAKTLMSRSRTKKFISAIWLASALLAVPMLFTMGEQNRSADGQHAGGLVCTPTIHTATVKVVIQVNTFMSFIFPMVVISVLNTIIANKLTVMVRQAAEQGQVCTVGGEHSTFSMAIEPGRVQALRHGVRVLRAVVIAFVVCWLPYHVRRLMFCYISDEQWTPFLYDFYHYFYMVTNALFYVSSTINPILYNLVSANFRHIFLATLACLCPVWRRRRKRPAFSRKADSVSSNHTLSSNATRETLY
Starred values were filed as active, the others as inactive; ? = inconclusive; . = no result given.

SMILES	UBC9 SUMO inh	ALR inh	H9c2 protect	NTR1 ag
COC(=O)c1ccc(CN(C(C)=O)c2ccccc2)o1	12	0	6	-6
Cc1c(NCc2cc(Cl)ccc2O)c(=O)n(-c2ccccc2)n1C	8	.	9	0
Cc1ccc(S(=O)(=O)N2CCC(=O)N2)cc1	27	36	0	0
COc1ccc(-c2nc(NC(=O)c3ccc(OCC(=O)N4CCOCC4)c(OC)c3)sc2C)cc1	12	96*	62*	4
CC(C)Cn1c(-c2cccnc2)nc2c1c(=O)[nH]c(=O)n2CC(C)C	-9	-11	0	-1
CC1=NN(c2ccccc2)C(=O)/C1=C/C=C/C=C/N(C)C	-22	96*	3	0
Cc1nnc(SCC(=O)N2CCN(S(=O)(=O)c3ccc(Cl)cc3)CC2)[nH]c1=O	7	3	7	0
Cc1ccc(S(=O)(=O)NNC(=O)c2ccc3ccccc3n2)cc1	0	88*	2	-1
CCOc1ccc2nc(NC(=O)CSc3nc4c(c(=O)n(C)c(=O)n4C)n3C(C)C)sc2c1	20	-7	-17	17
Cc1ccc(S(=O)(=O)N2CCN(C(=O)Cc3ccsc3)CC2)c(C)c1	6	-2	2	1
COc1ccccc1N1CCN(CC(=O)N(CC(C)C)c2c(N)n(CC(C)C)c(=O)[nH]c2=O)CC1	-5	16	2	0
Cc1ccc(N2C(=O)c3ccc(C(=O)N4CCN(c5ccc(C)c(C)c5)CC4)cc3C2=O)cc1	-2	-2	0	5
Cc1ccc(-c2csc(=S)n2CC(=O)OCC(=O)NCc2ccco2)cc1	12	-1	-10	-1
CCOC(=O)c1sc(=S)n(C)c1N	-24	99*	8	2
Cc1cc(C)nc(NS(=O)(=O)c2ccc(NC(=O)c3ccc(O)cc3O)cc2)n1	5	99*	8	0
CN(c1ccccc1C(=O)N1CCCC1)S(C)(=O)=O	3	-12	-6	-1
Cc1csc(NC(=O)CSc2nnc(-c3cc(C)on3)o2)n1	-4	94*	0	-1
O=C(Cc1cccs1)N/N=C\c1ccc(O)cc1	5	98*	-5	-1
O=C(Nc1nc2ccc(F)cc2s1)C1CCCO1 (configuration not stated)	2	99*	0	-1
COc1ccc(NC(=O)CSc2sc3c(O)cc(=O)[nH]c3c2C#N)c(OC)c1	7	33	0	-3
O=c1c2sccc2nc(SCc2cc(=O)n3cc(Cl)ccc3n2)n1Cc1ccccn1	8	88*	28	1
Cc1ccc(C)c(C(=O)Nc2cc(C)nn2-c2nc(C)cc(C)n2)c1	1	-5	50*	7
